HIF-2a block = HIF-2a inhibition. 786-0 RCC cells HIF-2a reporter, luciferase luminescence, overnight. inhibition, % at 18.8 µM. 360,000 tested, 0.72% active. AID 624352;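 active means inhibition of the luminescence signal of 40% or more relative to plate controls, in a single-dose primary screen at 18.75 µM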
Peg3 prom inh = inhibitors of Peg3 promoter | inhibition, % at 20 µM | 360,000 tested, 1.7% active | HeLa PEG-Prom luciferase reporter, luminescence, overnight;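 active means inhibition of at least 50% at 20 µM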
KKLEB cytotox = counter-screen for CF NF-kB inhibitors: cytotoxicity; 360,000 tested, 0.36% active; activity change (cytotoxicity), % at 5 µM; KKLEB CF airway cells viability, ATPlite luminescence, overnight; hits give low values; cells stimulated with P. aeruginosa culture filtrate;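 active means corrected activity change at or below -50% at 5 µM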
CF NFkB block = cystic fibrosis NF-kB activation inhibition. KKLEB NF-kB-GFP reporter, PAF-induced, GFP fluorescence overnight. inhibition, % at 5 µM. 360,000 tested, 0.86% active. AID 588850;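 active means at least 50% inhibition at 5 µM, scaled per plate between neutral and stimulator controls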;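 further: PAF is a Pseudomonas aeruginosa culture filtrate used as stimulus; plate controls were PAF-stimulated DMSO wells for no effect and unstimulated DMSO wells for full effect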
MITF TRPM1 inh = MITF TRPM1 promoter inhibition in SK-MEL-5 cells; SK-MEL-5 TRPM1 promoter luciferase, 24 h; inhibition, % at 12.5 µM; 330,000 tested, 0.83% active; AID 488899;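 active means mean inhibition across replicates of 60% or more, whatever share of single replicates reaches that level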
CHOP inh = blocks CHOP induction under ER stress | inhibition, % at 10 µM | 220,000 tested, 3.8% active | CHO-K1 CHOP-promoter luciferase, tunicamycin-induced, 15-18 h;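 active means compounds that reduced the stress-induced luciferase reporter signal by more than about 70% of percent inhibition, limit read from the data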;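 further: 0% = tunicamycin plus vehicle and 100% = wells without tunicamycin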
The depositor's hits bear a star; . = no result given. Most compounds without a hit are left out; they make up all but 4.3% or so of the library.

SMILES	HIF-2a block	Peg3 prom inh	KKLEB cytotox	CF NFkB block	MITF TRPM1 inh	CHOP inh
CC1(C(=O)NS(=O)(=O)c2ccccc2C(F)(F)F)CCN1C(=O)c1cccc(F)c1 (stereo unspecified)	10	-6	9	0	.	.
CCOC(=O)CC1(CCc2ccccc2)Oc2ccccc2O1	14	.	.	.	.	.
COc1ccc(NC(=O)CCC(=O)c2ccc(-c3ccccc3)cc2)cc1	3	-4	-3	-1	5	-6
CNC1(c2nnnn2-c2ccccc2C)CCOC(C)(C)C1 (stereo unspecified)	11	7	-6	15	-6	-1
Cc1cc(C)nc(NC(=O)/C=C/c2cccs2)c1	-322	-246	-3	-9	-70	25
CCOC(=O)/C=c1\s/c(=C\c2ccc3cc(OC)ccc3c2)c(=O)n1CC(=O)NCC1CCCO1 (stereo unspecified)	9	61*	-8	-3	68*	-47
CC(C)CN(/C=N/c1sc2c(c1C#N)CCCCC2)CC(C)C	20	6	3	9	8	74*
Cc1cc(C(=O)N/N=C/c2ccc([N+](=O)[O-])s2)c2ccccc2n1	-9	41	7	-26	60	.
CCCCCCSc1ccc(-c2nc3ccc(C)cn3c2NCc2ccccc2)cc1OC	-183	-123	-5	20	-12	.
CC(C)Sc1nc(N2CCOCC2)c2c3c(sc2n1)COC(C)(C)C3	21	25	-12	14	-3	82*
NC(c1csc(Nc2ccc(C(=O)c3ccccc3)cc2)n1)C1CCCCC1 (stereo unspecified)	3	97*	-10	36	.	.
N/C(=N\OCc1ccc([N+](=O)[O-])cc1)c1ccccn1	.	.	.	.	73*	83*
CC(C)n1cc(CN2CCN(C)C(CCO)C2)c2ccccc21 (stereo unspecified)	19	2	-9	-3	8	.
O=c1[nH]c(NC2CCN(S(=O)(=O)c3ccccc3C(F)(F)F)CC2)nc2c1CCCC2	11	4	9	15	71*	.
NC(c1csc(Nc2ccc(C(F)(F)F)cn2)n1)C1CCCCC1 (stereo unspecified)	9	99*	-15	16	.	.
O=C(CCN1C(=O)/C(=C\c2ccccc2Cl)SC1=S)N1CCN(c2ccccc2)CC1	60*	100*	8	4	-2	14
CCOc1ccc(NS(=O)(=O)c2cc3c4c(c2)C(C)C(=O)N4CCC3)cc1 (stereo unspecified)	-4	11	-6	14	5	.
Cc1ccc(-c2nnc(SCC(=O)N/N=C/c3ccc(C)s3)n2-c2ccc(C)cc2)cc1	1	33	-1	-21	-14	75*
CC(=O)Nc1ccc(S(=O)(=O)Nc2cccc3cccnc23)cc1	23	0	11	-26	6	.
CCN(CC(=O)NCc1cccs1)CC(=O)Nc1ccccc1C	-9	-2	-4	4	1	.
CCN1CCN(c2nc(-c3ccccn3)nc3ccccc23)CC1	1	21	16	-8	9	-21
CN(C)CCCN1c2ccc3ccccc3c2Sc2cccc(Cl)c21	-70	44	-2	0	-6	.
Cc1cccc(C)c1-c1ccc(CN2C(CC(C)C)C(=O)N(Cc3cn(CCO)nn3)CCS2(=O)=O)cc1 (stereo unspecified)	-10	58*	2	39	5	.
O=c1onc2cnc3ccccc3n12	.	.	.	.	.	10
Nc1nsc2ccccc12	-8	51*	-2	-14	26	22
SMILES	HIF-2a block	Peg3 prom inh	KKLEB cytotox	CF NFkB block	MITF TRPM1 inh	CHOP inh
COC(=O)c1sc(N2C(=O)c3oc4ccccc4c(=O)c3C2c2cccc(O)c2)nc1C (stereo unspecified)	11	52*	-1	0	-23	75*
O=C1NC[C@@H](CCCCN2CCN(CCc3ccc(O)cc3)C(=O)C2=O)N(CCc2ccc(O)cc2)C1=O	-11	.	.	.	.	.
COc1ccccc1N=Nc1nc(-c2ccccc2)c(-c2ccccc2)[nH]1	-198	-39	32	-68	-7	-10
COc1ccc([C@@H]2[C@@H]3C(=O)N(C(C)(C)C)C(=O)[C@@H]3[C@]3(Cc4ccccc4)C(=O)N(c4ccc(Br)cc4)C(=O)N23)cc1	-12	11	-83*	71*	-7	.
COc1ccc(NC(=O)COC(=O)C2CCN(S(=O)(=O)c3cccs3)CC2)cc1	1	-1	-9	-11	-8	78*
NC(c1csc(Nc2cc(Oc3ccccc3)ncn2)n1)C1CCCCC1 (stereo unspecified)	5	99*	7	21	.	.
CCN1C(=O)c2ccc(C(=O)Nc3c(C)cc(C)cc3C)cc2C1=O	5	0	-24	9	-4	.
Cc1oc(-c2ccccc2Cl)nc1CSCC(=O)O	18	20	-7	9	8	-13
COc1cccc(-c2nn(C)c3sc(C(=O)N4CCOCC4)cc23)c1	-4	2	-7	-24	.	-4
Cc1cc(CNC[C@H]2O[C@@H](n3ccc(=O)[nH]c3=O)[C@H](O)[C@@H]2O)no1	19	1	13	-4	.	.
COCOCCn1cc(CN2CCS(=O)(=O)N(Cc3ccc(-c4ccc(Cl)c(Cl)c4)cc3)C(C)C2=O)nn1 (stereo unspecified)	-38	93*	-13	20	.	.
O=C1SCCN1N=Cc1ccc([N+](=O)[O-])o1	1	-17	-9	26	66*	.
CCCCCCCC(=O)OCC(=O)[C@@]1(O)CC[C@H]2[C@@H]3CCC4=CC(=O)CC[C@]4(C)[C@H]3[C@@H](O)C[C@@]21C	26	-6	41	61*	-11	18
Cc1cccc(NC(=O)C2C3CCC4C(CCC32)C4(Cl)Cl)c1 (stereo unspecified)	-9	-6	5	-8	-1	76*
CC(C)c1onc(C(=O)N2CCN(C(c3ccccc3)c3ccccc3)CC2)c1[N+](=O)[O-]	5	17	-5	50*	0	-9
Cc1cc2c(cc1C)C(=O)C(Br)=C(N)C2=O	-88	-134	9	-30	62*	.
O=C(O)COc1ccc(C=C2SC(=S)N(c3ccccc3)C2=O)cc1	43*	-33	2	-4	12	.
COc1ccc2nc(-n3c(O)c(C4=c5ccccc5=NC4=O)[nH]c3=S)sc2c1	-70	-22	14	15	10	103*
Cn1ncc2c(N3CCN(c4ccc(Cl)c(Cl)c4)CC3)ncnc21	-71	100*	-20	42	-9	84*
CN1CCCN(c2cc(-c3ccc4ccccc4c3)nc3ccnn23)CC1	-21	-23	-4	6	.	.
CN(C)c1ccc(-c2csc(C(C)(O)c3ccccc3)n2)cc1 (stereo unspecified)	-265	-357	-3	-8	.	.

High-throughput results: PubChem, several laboratories
